This note sets out measurements from PubChem BioAssay AID504725 (Broad Institute, 2011).

In the assay the target is KSHV LANA C-terminal domain (residues 932-1162) binding to LBS DNA (UniProt O40947). Description: inhibitors of C-LANA binding to LBS DNA, dose response, biochemical, fluorescence polarization, cherry-picked samples (AID 504725). Background: Fluorescence polarisation rises when a labelled molecule tumbles more slowly, as on binding a larger partner.

Results with a measured potency or affinity are listed apart. Calls of active or inactive are those of the source. How the calls were made is not given here.

As to `COC(=O)c1c(C)oc2ccc(N(C(C)=O)S(=O)(=O)c3ccccc3)cc12`, the molecule was classed as inactive.
Under `Oc1ccccc1C=Nc1ccccc1-c1nc2ccccc2[nH]1` stands “inactive”; under `C/C(=N\Nc1nc2c(s1)CCCC2)c1ccc(Cl)cc1`, “inactive”; under `CC(Sc1ncccn1)C(=O)NNC(=O)c1cccc(Cl)c1` (configuration not stated), “inactive”.
Under `COc1cc(SC)ccc1C(=O)OCC(=O)N1CCN(C(C)=O)CC1` stands “inactive”; under `CCOC(=O)[C@H]1[C@H]2COc3cc(OC)ccc3[C@@H]2N2C(=O)CN(Cc3ccc(OC)cc3)C(=O)[C@@]12C`, “inactive”.
Then `O=C(O)c1cccc(NC2=Nc3cccc4cccc2c34)c1`, with “inactive”.
For the molecule `CCOC(=O)c1sc(NC(=O)CSC(=S)N2CCN(C)CC2)nc1C`, the outcome was inactive.
Under `COc1ccccc1C(=O)NCC(=O)OCC(=O)N(CC(C)C)c1c(N)n(Cc2ccccc2)c(=O)[nH]c1=O` stands “inactive”.
Under `CCOC(=O)c1c(C)n(C)c2ccc(OCCN(C)C)cc12` stands “inactive”; under `CN1CCc2c(sc(NC(=O)c3ccc4ccccc4c3)c2C(N)=O)C1`, “inactive”.
Then `COc1cccc(-c2cc(C(=O)N3CCN(S(=O)(=O)c4ccccc4)CC3)[nH]n2)c1`, with “inactive”; and `Nc1nnc(CC(=O)N/N=C/c2cc([N+](=O)[O-])cc(Br)c2O)s1`, with “inactive”.
Turning to `CC(C)[C@H](NC(=O)c1ccccc1F)C(=O)NC1CCCCCCC1`, the result was inactive.
Take `CCOC(=O)c1cnc(SC)nc1Sc1ccc(Cl)cc1Cl`: the molecule was called inactive.
Then `Cc1nnc2sc(-c3csc4c3CCCC4)nn12`, with “inactive”; and `O=C(NCC1CCCO1)c1cccc(S(=O)(=O)N(Cc2ccccc2)c2ccccc2)c1` (configuration not stated), with “inactive”; and `COc1ccc(C2c3ccc(O)cc3Oc3ncn(CCCO)c(=N)c32)cc1OC` (configuration not stated), with “inactive”.
`COc1ccccc1N1CCN(S(=O)(=O)c2c(C)[nH]c(C)c2C(=O)N2CCCC2)CC1`: the molecule was classed as inactive.
In the case of `O=C(COC(=O)c1ccc([N+](=O)[O-])o1)NCCCc1ccccc1`, the result was inactive.
Then `Cc1ccc(N2CC(C(=O)Nc3nnc(SCC(=O)Nc4nc(C)cs4)s3)CC2=O)cc1` (configuration not stated), with “inactive”.
Under `CSc1ncccc1C(=O)OCCCC(=O)c1ccc(F)cc1` stands “inactive”.
Under `O=C1c2ccccc2C(=O)N1Cc1ccc2c(c1)OCO2` stands “inactive”; under `CC1CC(C)CN(C(=O)c2ccc3ncsc3c2)C1` (configuration not stated), “inactive”; under `Cc1cc(/C=N/Nc2ccc([N+](=O)[O-])cn2)c(C)n1-c1cccc(C(=O)O)c1`, “inactive”.
`COc1cc(NC(=O)c2ccc(CNc3c(N4CCCC4)c(=O)c3=O)cc2)cc(OC)c1OC`: the result was inactive.
Then `COc1ccccc1CNC(=O)CCS(=O)(=O)c1cccs1`, with “inactive”.
Then `Cc1ccc(OCC(=O)NC(=S)Nc2cccc(NC(=O)c3ccc(Cl)cc3Cl)c2)cc1`, with “inactive”; and `CCOC(=O)N1CCN(C(=S)NC(=O)c2cccc(OC)c2)CC1`, with “inactive”; and `CN(C)CCCNC(=O)c1ccccc1Oc1ccccc1`, with “inactive”.
Then `COc1cccc(OCCCn2cc(/C=C3/C(=N)N4C=C(C)SC4=NC3=O)c3ccccc32)c1`, with “inactive”.
Regarding `C=CCNC(=S)N1CCN(S(=O)(=O)c2ccc(C)cc2)CC1`, the molecule was classed as inactive.
Under `Cc1[nH][nH]c(=O)c1C(c1ccc(-c2ccc(Cl)c(C(=O)O)c2)o1)c1c(C)[nH][nH]c1=O` stands “inactive”; under `COc1ccccc1CNC(=O)C(=O)NCC1CCCN1S(=O)(=O)c1cccs1` (configuration not stated), “inactive”.
Under `CNC(=S)Nc1cccc(C(=O)OC)c1` stands “inactive”.
Under `Cn1c2ccccc2c2cnn(CC(=O)Nc3cccc(F)c3)c(=O)c21` stands “inactive”.
Regarding `COc1ccc2[nH]c3c(C)c4cc[n+](C)cc4c(C)c3c2c1`, the outcome was inactive.
As to `CCc1noc(C)c1C(=O)NCCc1c[nH]c2ccccc12`, the result was inactive.
Under `CC(C)c1ccc(CNc2ccc([N+](=O)[O-])cn2)cc1` stands “inactive”; under `COc1ccc(NC(=O)COC(=O)c2c(-c3ccccc3)noc2C)cc1`, “inactive”.
Under `CC1CCCN(C(=O)C(=O)c2cn(CC(=O)N3CCCCCC3)c3ccccc23)C1` (configuration not stated) stands “inactive”; under `Cc1nc2c(=O)[nH]c(=S)[nH]c2[nH]c1=O`, “inactive”; under `C/C(=N\NC(=O)CCc1c(C)n[nH]c1C)c1ccc([N+](=O)[O-])cc1`, “inactive”.
Then `Nc1ccc(-c2nc3ccc(C(=O)O)cc3s2)cc1`, with “inactive”; and `O=C(OCc1ccccc1)N1C=CC2CC1c1c(Cl)cccc12` (configuration not stated), with “inactive”.
As to `COc1ccc(N=Nc2nc3ccc(Br)cc3n2C)cc1`, the result was inactive.
Then `Cc1c(NC(=O)CCC2CCCCC2)cc(C(=O)N2CCOCC2)cc1[N+](=O)[O-]`, with “inactive”.
For `COc1ccc(C(=O)c2ccsc2N)cc1`, the call was inactive.
Then `CCCCn1c(N)c(N(CCOC)C(=O)c2cc(C)oc2C)c(=O)[nH]c1=O`, with “inactive”.
Under `CC(=O)N/C(=C/c1ccc(OS(=O)(=O)c2ccc(C)cc2)cc1)C(=O)Nc1ccc(C(=O)O)cc1` stands “inactive”; under `O=C(O)C1C2C=CC(CC2)C1C(=O)O` (configuration not stated), “inactive”.
In the case of `CCCc1nnc(NC(=O)CCC(=O)NCc2ccc(OC)cc2)s1`, the outcome was inactive.
Then `O=C(c1cnn2c(-c3ccccc3)cc(-c3ccccc3)nc12)N1CCN(Cc2ccccc2)CC1`, with “inactive”.
Then `O=C1c2c(O)ccc(O)c2C(=O)c2c(NCCNCCO)ccc(NCCNCCO)c21`, with “inactive”; and `CCc1nnc(NC(=O)c2cccc(S(=O)(=O)N(C)c3ccccc3)c2)s1`, with “inactive”; and `Cc1cc2nc(SCCN3CCOCC3)[nH]c2cc1C`, with “inactive”.
For the molecule `Cc1sc2nnn(CC(=O)N3CCN(C(=O)c4ccco4)CC3)c(=O)c2c1C`, the outcome was inactive.
